Molecules are shown by their SMILES. For some of these results: Entries with a potency or affinity are not part of this list.

For eleven molecules, Percent Effect results are on record in ChEMBL document CHEMBL3988442, “University of Dundee, Small-Polar-MMV Screening Library” (2021).

What all share (parameters): scale not given: direction of the effect not stated beside the values
Experiment [1] concerns the target Protein translocase subunit SecA (Escherichia coli (strain K12)) (UniProt P10408). The experiment can be described thus: Assay to Identify E. coli SecA ATPase Inhibitors. It is filed as functional. The note with it: 30 µM.
Experiment [2] concerns the target T1, Ubiquitin-activating enzyme e1, putative (Leishmania donovani (strain BPK282A1)) (UniProt E9BSI1).
T1 sequence (whole entry): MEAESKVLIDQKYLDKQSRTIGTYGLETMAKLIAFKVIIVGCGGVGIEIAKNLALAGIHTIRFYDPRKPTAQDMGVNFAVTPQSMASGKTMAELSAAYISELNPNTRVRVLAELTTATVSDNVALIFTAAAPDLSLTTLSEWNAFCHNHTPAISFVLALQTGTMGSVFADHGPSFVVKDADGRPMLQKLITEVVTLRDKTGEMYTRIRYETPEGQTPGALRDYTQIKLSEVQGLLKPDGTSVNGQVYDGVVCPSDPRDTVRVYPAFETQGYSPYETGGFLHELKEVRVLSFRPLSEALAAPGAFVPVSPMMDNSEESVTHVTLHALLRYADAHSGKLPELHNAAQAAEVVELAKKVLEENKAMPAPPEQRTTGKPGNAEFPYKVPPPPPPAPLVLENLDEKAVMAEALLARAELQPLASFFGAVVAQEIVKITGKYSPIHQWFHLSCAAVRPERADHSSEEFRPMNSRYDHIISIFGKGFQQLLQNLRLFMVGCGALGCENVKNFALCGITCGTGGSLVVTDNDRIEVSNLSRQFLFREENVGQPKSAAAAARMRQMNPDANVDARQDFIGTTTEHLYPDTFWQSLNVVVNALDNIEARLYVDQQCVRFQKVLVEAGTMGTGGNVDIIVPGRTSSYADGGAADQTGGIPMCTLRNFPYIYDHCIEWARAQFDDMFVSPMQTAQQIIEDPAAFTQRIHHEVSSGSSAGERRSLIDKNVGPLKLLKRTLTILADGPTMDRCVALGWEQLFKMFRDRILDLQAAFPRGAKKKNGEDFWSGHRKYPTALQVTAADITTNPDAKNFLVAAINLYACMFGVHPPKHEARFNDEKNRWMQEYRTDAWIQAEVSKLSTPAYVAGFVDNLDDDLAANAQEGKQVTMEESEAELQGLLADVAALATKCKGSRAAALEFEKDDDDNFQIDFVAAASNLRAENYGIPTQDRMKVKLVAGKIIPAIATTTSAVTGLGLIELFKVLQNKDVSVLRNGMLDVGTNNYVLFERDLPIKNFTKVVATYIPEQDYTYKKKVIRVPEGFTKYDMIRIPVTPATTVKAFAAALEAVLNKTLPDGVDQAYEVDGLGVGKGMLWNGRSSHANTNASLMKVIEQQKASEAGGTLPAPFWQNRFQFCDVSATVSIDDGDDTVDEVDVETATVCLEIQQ
The experiment can be described thus: Leishmania donovani Ubiquitin Activating Enzyme (LdE1). It is filed as functional. To be noted: 30 µM.

The target in experiment [3] is AMP-activated protein kinase, AMPK (Homo sapiens) (UniProt P54646+O43741+P54619+Q9UGJ0+Q9Y478+Q13131+Q9UGI9). The experiment can be described thus: AMP-dependent Kinase enzyme assay. An in vitro enzyme assay that detects ADP turnover that is directly proportional to AMPK activity. This uses naive AMPK that is activated during the assay with MK-8722. It is filed as functional. To be noted: 30 µM.

The target of experiment [4] is Sialic acid-binding Ig-like lectin 9 (Homo sapiens) (UniProt Q9Y336). The experiment can be described thus: Hs-Siglec9 ALPHAscreen SOP 20170721. The note with it: 10 µM. (In general: Bead proximity is the source of the signal in Alpha formats.)
Experiment [5] relates to Trypanosoma cruzi. Kind of experiment: Trypanosoma cruzi phosphomannomutase and mannose-1-phosphate guanylyltransferase assay. It is filed as functional. To be noted: 10 µM.
Experiment [6] has as its target T2, Arginase-2, mitochondrial (Homo sapiens) (UniProt P78540).
T2 sequence (whole entry): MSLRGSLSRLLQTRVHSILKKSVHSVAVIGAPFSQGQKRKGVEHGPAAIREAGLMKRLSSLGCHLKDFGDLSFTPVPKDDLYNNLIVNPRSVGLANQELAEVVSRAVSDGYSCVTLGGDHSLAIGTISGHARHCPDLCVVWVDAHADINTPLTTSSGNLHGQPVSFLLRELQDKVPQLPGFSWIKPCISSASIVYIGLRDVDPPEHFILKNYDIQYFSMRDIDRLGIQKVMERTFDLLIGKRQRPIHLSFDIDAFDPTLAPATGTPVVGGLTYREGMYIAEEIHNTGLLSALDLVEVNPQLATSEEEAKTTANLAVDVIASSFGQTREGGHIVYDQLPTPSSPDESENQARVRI
Kind of experiment: in vitro enzyme assay to detect the production of urea directly proportional to the activity of Arginase II. Further: in the data most compounds retested in dose-response had high values. It is filed as functional. To be noted: 33.3 µM.

The target of experiment [7] is T3, Proteasome subunit beta (Trypanosoma cruzi) (UniProt O96673).
T3 sequence (whole entry): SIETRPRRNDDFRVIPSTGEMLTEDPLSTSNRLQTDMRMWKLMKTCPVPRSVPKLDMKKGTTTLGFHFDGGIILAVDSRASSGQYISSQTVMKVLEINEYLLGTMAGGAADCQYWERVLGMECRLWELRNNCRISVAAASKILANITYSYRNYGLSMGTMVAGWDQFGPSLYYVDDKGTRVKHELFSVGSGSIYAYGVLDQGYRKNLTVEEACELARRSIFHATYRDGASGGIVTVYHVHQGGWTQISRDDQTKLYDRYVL
The experiment can be described thus: Trypanosoma cruzi proteasome chymotrypsin-like activity (TcProtChymo) assay. Further: in the data most compounds retested in dose-response had high values. The note with it: 9.37 µM. Format: functional.

The species named for experiment [8] is Homo sapiens. The experiment can be described thus: To identify inhibition of the IFN signalling (Jak-Stat) pathway via expression of an eGFP reporter gene under the control of an IFN-stimulated response element (ISRE) containing MxA promoter. Format: functional. To be noted: 30 µM. Background: A reporter such as luciferase makes a cellular process visible.

For experiment [9], the target named is T4, Tyrosyl-tRNA synthetase, putative (Trypanosoma cruzi (strain CL Brener)) (UniProt Q4DSP6).
T4 sequence (whole entry): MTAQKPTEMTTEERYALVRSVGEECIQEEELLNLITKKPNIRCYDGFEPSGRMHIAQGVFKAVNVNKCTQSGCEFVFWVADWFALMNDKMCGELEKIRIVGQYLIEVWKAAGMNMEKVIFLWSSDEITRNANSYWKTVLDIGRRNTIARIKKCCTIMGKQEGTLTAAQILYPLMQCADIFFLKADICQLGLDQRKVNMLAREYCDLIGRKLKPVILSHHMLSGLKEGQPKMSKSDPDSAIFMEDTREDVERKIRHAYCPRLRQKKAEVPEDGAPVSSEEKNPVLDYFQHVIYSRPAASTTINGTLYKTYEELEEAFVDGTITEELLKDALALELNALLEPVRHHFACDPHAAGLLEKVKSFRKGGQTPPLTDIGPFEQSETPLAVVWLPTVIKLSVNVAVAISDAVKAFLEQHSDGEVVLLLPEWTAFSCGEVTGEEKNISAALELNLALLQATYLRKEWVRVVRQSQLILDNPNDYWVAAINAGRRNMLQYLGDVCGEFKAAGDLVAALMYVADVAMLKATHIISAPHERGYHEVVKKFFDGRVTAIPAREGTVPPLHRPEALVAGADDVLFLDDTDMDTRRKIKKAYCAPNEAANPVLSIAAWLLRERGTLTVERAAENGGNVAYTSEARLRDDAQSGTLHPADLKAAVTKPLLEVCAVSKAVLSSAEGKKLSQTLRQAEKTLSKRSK
The experiment can be described thus: Trypanosoma cruzi tyrosyl tRNA synthetase (TcYRS) _High Tyrosine SOP. Further: in the data most compounds retested in dose-response had high values. Format: functional. To be noted: 30 µM.

Experiment [10] addresses T4, Tyrosyl-tRNA synthetase, putative (Trypanosoma cruzi (strain CL Brener)). The experiment can be described thus: Trypanosoma cruzi tyrosyl tRNA synthetase (TcYRS) SOP. It is filed as functional. The note with it: 30 µM.
The target of experiment [11] is Chromo domain-containing protein 1 (Saccharomyces cerevisiae (strain ATCC 204508 / S288c) (Baker's yeast)) (UniProt P32657). The experiment can be described thus: ScCHD-1 Enzyme Inhibition Assay. Further: in the data most compounds retested in dose-response had high values. It is filed as functional. To be noted: 30 µM.
Sequence of Chromo domain-containing protein 1 (Saccharomyces cerevisiae (strain ATCC 204508 / S288c) (Baker's yeast)) (P32657 whole entry, the tested form may be a part): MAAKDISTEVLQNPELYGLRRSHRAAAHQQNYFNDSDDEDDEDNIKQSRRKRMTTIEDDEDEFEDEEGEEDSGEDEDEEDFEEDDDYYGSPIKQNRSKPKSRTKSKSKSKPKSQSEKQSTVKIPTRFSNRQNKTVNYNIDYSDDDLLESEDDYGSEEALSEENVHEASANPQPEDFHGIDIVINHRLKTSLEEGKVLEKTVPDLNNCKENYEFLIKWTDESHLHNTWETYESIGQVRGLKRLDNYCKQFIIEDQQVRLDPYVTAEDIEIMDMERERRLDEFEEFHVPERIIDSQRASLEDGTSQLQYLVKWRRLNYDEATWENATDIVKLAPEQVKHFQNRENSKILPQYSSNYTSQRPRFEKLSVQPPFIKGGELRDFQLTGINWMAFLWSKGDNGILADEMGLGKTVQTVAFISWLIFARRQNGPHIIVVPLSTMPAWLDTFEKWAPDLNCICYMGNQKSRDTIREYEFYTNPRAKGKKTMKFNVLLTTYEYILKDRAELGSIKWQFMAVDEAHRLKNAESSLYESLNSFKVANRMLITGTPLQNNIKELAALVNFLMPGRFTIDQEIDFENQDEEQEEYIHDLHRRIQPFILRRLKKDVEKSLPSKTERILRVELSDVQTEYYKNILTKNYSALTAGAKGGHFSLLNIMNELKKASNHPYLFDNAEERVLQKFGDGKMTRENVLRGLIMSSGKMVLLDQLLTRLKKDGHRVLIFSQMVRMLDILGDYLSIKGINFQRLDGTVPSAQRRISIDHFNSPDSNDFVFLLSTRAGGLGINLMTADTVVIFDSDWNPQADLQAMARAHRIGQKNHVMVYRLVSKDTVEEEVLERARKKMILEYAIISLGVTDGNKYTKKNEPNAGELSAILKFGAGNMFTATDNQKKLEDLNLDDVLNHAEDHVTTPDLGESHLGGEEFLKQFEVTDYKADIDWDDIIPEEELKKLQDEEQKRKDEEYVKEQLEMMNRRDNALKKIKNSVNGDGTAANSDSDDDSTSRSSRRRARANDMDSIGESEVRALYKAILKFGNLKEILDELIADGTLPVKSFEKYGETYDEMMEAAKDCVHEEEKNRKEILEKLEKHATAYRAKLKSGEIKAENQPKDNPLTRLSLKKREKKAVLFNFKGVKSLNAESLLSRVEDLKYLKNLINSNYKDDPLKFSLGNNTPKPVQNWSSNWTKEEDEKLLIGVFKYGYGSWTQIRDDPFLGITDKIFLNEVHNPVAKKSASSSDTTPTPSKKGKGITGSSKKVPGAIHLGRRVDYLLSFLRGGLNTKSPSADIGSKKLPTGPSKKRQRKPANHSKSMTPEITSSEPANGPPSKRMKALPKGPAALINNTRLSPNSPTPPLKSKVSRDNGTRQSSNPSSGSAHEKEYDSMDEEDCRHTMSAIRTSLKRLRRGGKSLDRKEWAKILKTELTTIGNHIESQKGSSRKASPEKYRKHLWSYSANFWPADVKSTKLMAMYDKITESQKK

Sequence of Protein translocase subunit SecA (Escherichia coli (strain K12)) (P10408 whole entry): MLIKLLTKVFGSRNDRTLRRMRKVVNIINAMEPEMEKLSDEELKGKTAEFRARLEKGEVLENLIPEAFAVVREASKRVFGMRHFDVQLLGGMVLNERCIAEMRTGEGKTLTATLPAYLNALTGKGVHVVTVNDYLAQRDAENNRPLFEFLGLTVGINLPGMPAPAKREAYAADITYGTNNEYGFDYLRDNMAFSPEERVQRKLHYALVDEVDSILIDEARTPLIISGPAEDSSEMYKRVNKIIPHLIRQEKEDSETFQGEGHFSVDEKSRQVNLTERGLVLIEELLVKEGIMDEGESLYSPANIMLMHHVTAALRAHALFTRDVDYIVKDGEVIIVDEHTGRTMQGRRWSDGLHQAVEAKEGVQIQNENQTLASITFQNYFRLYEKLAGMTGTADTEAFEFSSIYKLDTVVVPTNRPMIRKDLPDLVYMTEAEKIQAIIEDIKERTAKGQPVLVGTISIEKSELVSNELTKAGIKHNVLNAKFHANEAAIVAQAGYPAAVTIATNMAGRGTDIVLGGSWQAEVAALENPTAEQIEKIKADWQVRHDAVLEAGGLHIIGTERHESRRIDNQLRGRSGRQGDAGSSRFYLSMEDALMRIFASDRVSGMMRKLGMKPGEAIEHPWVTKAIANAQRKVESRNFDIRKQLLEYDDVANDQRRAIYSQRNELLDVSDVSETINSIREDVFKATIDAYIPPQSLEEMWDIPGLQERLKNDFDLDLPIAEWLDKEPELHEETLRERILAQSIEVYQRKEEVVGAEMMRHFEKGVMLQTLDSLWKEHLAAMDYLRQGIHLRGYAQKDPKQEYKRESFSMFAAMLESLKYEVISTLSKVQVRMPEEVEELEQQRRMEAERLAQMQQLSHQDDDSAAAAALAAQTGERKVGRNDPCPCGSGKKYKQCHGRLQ
Sequence of Sialic acid-binding Ig-like lectin 9 (Homo sapiens) (Q9Y336 whole entry): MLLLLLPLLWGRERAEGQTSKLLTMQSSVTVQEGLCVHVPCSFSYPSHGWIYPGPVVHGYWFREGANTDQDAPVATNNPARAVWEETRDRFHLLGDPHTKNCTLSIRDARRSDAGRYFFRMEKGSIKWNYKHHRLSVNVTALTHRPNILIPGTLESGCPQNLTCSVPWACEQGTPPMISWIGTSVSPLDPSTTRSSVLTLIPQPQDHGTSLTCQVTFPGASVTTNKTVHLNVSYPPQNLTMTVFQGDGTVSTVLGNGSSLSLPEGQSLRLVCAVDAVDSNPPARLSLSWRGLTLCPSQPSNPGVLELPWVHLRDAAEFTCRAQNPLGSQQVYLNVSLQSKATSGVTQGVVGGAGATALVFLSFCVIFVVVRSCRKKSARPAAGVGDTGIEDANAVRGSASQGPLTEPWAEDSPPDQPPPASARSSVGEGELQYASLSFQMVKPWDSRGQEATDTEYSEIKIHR

With `COc1ccc(Oc2cncc(C3CCCN3C(C)=O)n2)cc1` (stereo unspecified), the Percent Effect in experiment [1] is -0.946%; in [2] it was 12.2%; in [3] it was 4.91%; in experiment [4], -7.65%; in experiment [5], -3.56%; in experiment [6], 0.696%. Moreover, the Percent Effect in experiment [7] was 9.36%; in experiment [8], 15.2%; in experiment [9], 0%; in experiment [10], 3.9%; in experiment [11] it was -11.7%.
Take `CCc1c(C)nc2n(c1=O)CC(C(=O)Nc1nccs1)CS2` (stereo unspecified): the Percent Effect is -7.87% in [1]; 13% in [2]; -4.33% in experiment [3]; -3.77% in experiment [4]; 5.62% in [5]; 5.81% in experiment [6]. Further, the Percent Effect in experiment [7] was 7.31%; in experiment [8], 4.32%; in [9], 3.17%; in experiment [10] it was 14.1%; in experiment [11], -7.44%.
Consider `CO[C@@H]1CC[C@H]2[C@H]1OCCN2C(=O)c1ccc(C)o1`, for which the Percent Effect in experiment [1] is 2.4%; in experiment [2], 10.4%; in experiment [3], 173%; in experiment [4] it was -12.1%; in experiment [5], -7.2%; in experiment [6], -11%. The Percent Effect in [7] was 14.1%; in experiment [8], 22.1%; in experiment [9], -3.17%; in experiment [10], -1.28%; in experiment [11] it was -14%.
As to `O=C(c1ccc[nH]1)N1C[C@H]2CN(Cc3cccc(F)c3)C(=O)[C@H]2C1`, the Percent Effect is -2.55% in experiment [1]; 13.5% in [2]; 9.65% in experiment [3]; -6.44% in experiment [4]; -2.05% in [5]; 6.05% in experiment [6]. The Percent Effect in experiment [7] is 20.3%; in [8] it was 13%; in experiment [9], 0%; in experiment [10] it was 7.69%; in [11], -2.96%.
In the case of `Cc1nn(CC(C)C)c(N(C)C)c1CNCc1cccc2c1OCO2`, the Percent Effect in experiment [1] was 3.79%; in experiment [2], 13.5%; in [3], -13.1%; in [4], -3.94%; in experiment [5] it was -8.02%; in experiment [6], -12%. Further, the Percent Effect is 16.9% in [7]; 13.9% in [8]; 7.39% in experiment [9]; 11.1% in experiment [10]; -4.83% in experiment [11].
For the molecule `CC(C)Nc1ncc(CN2C[C@@H](CN3CCC(O)CC3)[C@@H](CO)C2)cn1`, the Percent Effect in experiment [1] is -5.5%; in experiment [2] it was 2.67%; in [3], -4.76%; in [4], 7.2%; in [5], 2.43%; in [6], -0.521%. Further, the Percent Effect in experiment [7] is 12.2%; in [8], 8.53%; in experiment [9] it was 4.92%; in experiment [10], 11.1%; in [11], -8.5%.
With `CC(=O)NCCc1ccc(S(=O)(=O)N(CC(C)C)C(C)C)s1`, the Percent Effect in experiment [1] was 3%; in experiment [2], 4.17%; in experiment [3], 30.7%; in experiment [4], 4.43%; in [5], -6.9%; in experiment [6], -0.883%. The Percent Effect in [7] was 18.2%; in experiment [8], 16.9%; in experiment [9] it was -2.1%; in experiment [10], -5.13%; in experiment [11], 106%.
Turning to `NC(=O)COc1cccc(C(=O)N2CCCC(n3ccnc3)C2)c1` (stereo unspecified), the Percent Effect in experiment [1] is -0.383%; in experiment [2], 0%; in experiment [3], -5.3%; in [4], 11.8%; in experiment [5], 6.41%; in experiment [6] it was 0.554%. For the same molecule, the Percent Effect in experiment [7] is -4.67%; in experiment [8], -2.06%; in experiment [9], 1.98%; in [10], 11%; in experiment [11], 2.43%.
Regarding `CCn1nc(CC(C)C)cc1C(=O)NCCCOC`, the Percent Effect in experiment [1] is -2.12%; in experiment [2] it was 6.94%; in experiment [3], 0.357%; in experiment [4], 4.91%; in experiment [5], 0.291%; in experiment [6], 4.86%. The Percent Effect in [7] came out at 15.8%; in experiment [8] it was 3.12%; in experiment [9], 5.26%; in [10], 7.69%; in experiment [11], 0.96%.
As to `N#Cc1cccc(S(=O)(=O)NC2CCN(Cc3ccccc3)C2=O)c1` (stereo unspecified), the Percent Effect in experiment [1] is -2.71%; in experiment [2], 12.7%; in [3], 0.264%; in experiment [4], 4.28%; in experiment [5], -4.44%; in [6], -6.84%. The Percent Effect in experiment [7] is 2.21%; in experiment [8] it was 1.05%; in [9] it was 3.45%; in experiment [10] it was 11.4%; in experiment [11] it was -7.32%.
For `CN(C)C(=O)CC1CC2(CCN(CC3CC3)CC2)c2cc(F)ccc21` (stereo unspecified), the Percent Effect in experiment [1] was -6.7%; in experiment [2] it was 5.41%; in [3], -8.18%; in [4], -5.86%; in experiment [5] it was -2.44%; in experiment [6] it was -4.14%. Also, the Percent Effect in experiment [7] was 3.14%; in experiment [8] it was 5.88%; in experiment [9], -5.41%; in [10] it was -2.56%; in experiment [11], 5.46%.
